A word on the inhibition: it is the relative decrease from the control value, in per cent.

The campaign covered roughly 320,000 compounds. About 2,200 (0.69%) were called active. Cut-off read from the data, not from the text of the source: active = inhibition above about 43%; inactive = the rest. This excerpt belongs to a sample that is enriched for actives.

For this experiment, the target named is Prolyl endopeptidase-like (Homo sapiens) (UniProt Q4J6C6). The experiment is described as follows: human PREPL activity-probe blockers – biochemical, fluorescence polarization, primary screen (AID 2751).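 Note: 0% = enzyme with DMSO and 100% = wells lacking enzyme.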 The conditions noted are these: recombinant PREPL, fluorescence polarization activity-based probe; at 5.96 µM; stronger effect = higher value. A general note: In fluorescence polarisation assays a small probe gives low polarisation when free and higher when bound to something large.
Chain of Prolyl endopeptidase-like (Homo sapiens) (Q4J6C6 whole entry, looked up): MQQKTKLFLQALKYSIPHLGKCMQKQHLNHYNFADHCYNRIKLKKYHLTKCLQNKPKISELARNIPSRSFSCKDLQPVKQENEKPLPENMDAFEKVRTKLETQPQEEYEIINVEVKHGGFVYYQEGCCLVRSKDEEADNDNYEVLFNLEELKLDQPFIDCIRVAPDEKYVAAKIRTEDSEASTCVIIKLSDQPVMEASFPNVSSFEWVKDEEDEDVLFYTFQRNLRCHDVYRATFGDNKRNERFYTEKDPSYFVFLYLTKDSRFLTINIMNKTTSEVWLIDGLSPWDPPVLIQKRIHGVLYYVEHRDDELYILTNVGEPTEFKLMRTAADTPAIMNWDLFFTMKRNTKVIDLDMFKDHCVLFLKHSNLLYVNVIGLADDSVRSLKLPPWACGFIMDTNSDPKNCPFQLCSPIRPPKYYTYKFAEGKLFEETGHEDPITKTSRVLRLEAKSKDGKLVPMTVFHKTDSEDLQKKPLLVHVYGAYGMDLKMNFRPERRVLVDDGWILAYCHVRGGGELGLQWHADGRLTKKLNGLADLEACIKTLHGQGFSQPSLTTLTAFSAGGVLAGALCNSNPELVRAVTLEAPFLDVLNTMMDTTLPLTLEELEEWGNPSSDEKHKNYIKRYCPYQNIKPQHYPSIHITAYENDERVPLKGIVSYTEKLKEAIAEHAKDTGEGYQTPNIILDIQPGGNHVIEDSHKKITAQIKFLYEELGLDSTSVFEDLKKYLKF
As for `COc1ccccc1C(=O)NCc1nnc(SC(C)C(=O)Nc2nccs2)n1C` (stereo not drawn), the inhibition is -8.82% (inactive).

On to `CN1CCN(c2ccc(NC(=O)COc3ccc(Cl)cc3Cl)cc2)CC1`, for which the inhibition was 54.8% (active).

Take `CCN1/C(=C/c2ccc3ccc(C)cc3[n+]2CC)Sc2ccccc21`: the inhibition was 53.4% (active).

For the compound `COc1ccc(/C(O)=C2/C(=O)C(=O)N(CC3CCCO3)C2c2ccc(OC)c(OC)c2)cc1` (stereo not drawn), the inhibition is 1.2% (inactive).

As to `NC(=O)c1cc2ccccc2o/c1=N/NC(=O)c1cccc(F)c1`, the inhibition is 11.6% (inactive).

For `CC(=O)Nc1ccc(NC(=O)C(C)OC(=O)C2CC(=O)N(CCc3ccccc3)C2)cc1` (stereo not drawn), the inhibition is 12.3% (inactive).

For the compound `CC1CCC2(CC1)NC(=O)N(Cc1nnc(-c3cccs3)o1)C2=O` (stereo not drawn), the inhibition was 11.6% (inactive).

With `COc1cc(NC(=O)COC(=O)CSc2ccc3ccccc3c2)c(C)cc1[N+](=O)[O-]`, the inhibition is 26.5% (inactive).

For `CCc1ccc(/C=C2\SC(N3CCOCC3)=NC2=O)cc1`, the inhibition was 19.1% (inactive).

Turning to `O=C(NCc1ccccn1)c1ccc2nc(-c3ccco3)c(-c3ccco3)nc2c1`, the inhibition is 46.4% (active).

Regarding `CCN1C(=O)/C(=C\N2CCN(c3cccc(Cl)c3)CC2)SC1=S`, the inhibition is 23.1% (inactive).

Regarding `NC(=O)COc1ccc(/C=N/NC(=O)C2CCCN2S(=O)(=O)c2ccc(Cl)cc2)cc1` (stereo not drawn), the inhibition is 11% (inactive).

Take `C[N+](C)(CCCCCC[N+](C)(C)CCCN1C(=O)c2cccc3cccc(c23)C1=O)CCCN1C(=O)c2cccc3cccc(c23)C1=O`: the inhibition was 47.7% (active).

Consider `CN(NS(=O)(=O)c1cccs1)c1ncc(C(F)(F)F)cc1Cl`, for which the inhibition was -0.65% (inactive).

Consider `O=C(OCC1OC(Oc2ccc(O)cc2)C(O)C(O)C1O)c1ccccc1` (stereo not drawn), for which the inhibition is 9.62% (inactive).

Turning to `O=C(NCc1cccnc1)c1ccc(CS(=O)(=O)c2ccc(Br)cc2)o1`, the inhibition is -17% (inactive).

In the case of `O=C1CSc2ccc(C(=O)NCc3ccccn3)cc2N1`, the inhibition is 4.19% (inactive).

Consider `O=C1N[C@@H](c2ccccc2)COC(=O)[C@H](Cc2ccc(F)cc2)C/C=C\C[C@@H]1CC(=O)N(CCO)Cc1ccccc1`, for which the inhibition was 36% (inactive).

Consider `CC(C)(C)OC(=O)C[C@@H]1C/C=C\C[C@@H](CC(=O)N(CCO)Cc2ccccc2)C(=O)N[C@H](Cc2ccccc2)COC1=O`, for which the inhibition was 14.3% (inactive).

As for `Nc1c(C(=O)c2cccs2)sc2nsc(SCCN3CCCCC3)c12`, the inhibition was 48.1% (active).

With `CC(C)n1cnc2c(NCc3ccccc3)cc(N[C@@H](CO)Cc3ccccc3)cc21`, the inhibition is 62% (active).

Consider `Cc1ccccc1NC(=O)C1CCCN(C(=O)NCc2ccccc2)C1` (stereo not drawn), for which the inhibition was 10.1% (inactive).

Consider `Cc1ncn(C23CC4CC(CC(O)(C4)C2)C3)n1`, for which the inhibition is 3.85% (inactive).

The values above are taken from PubChem BioAssay AID2751 (The Scripps Research Institute Molecular Screening Center, 2010).
